In PubChem BioAssay (NCATS):
Inconclusive results are not listed. Activity calls are given as the source filed them. Calls come from the whole dose curve; as a rule, active = well fitted curve in the direction sought with a large enough effect; inconclusive = small, poorly fitted or top-dose-only effect, or another doubt; inactive = no such curve, though single readings can be large; an effect the other way counts as inactive or inconclusive.

test: qHTS of pediatric cancer cell lines to identify multiple opportunities for drug repurposing: Primary screen for DAOY cells (AID 1347090); settings: DAOY medulloblastoma viability, CellTiter-Glo luminescence, 48 h; series mostly up to 46 µM; note: nearly all actives have a fitted effect of over 55% in size
How it was run: (§1)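 Eight- or eleven-point concentration series, 48 h treatment at 37 degrees C in growth media; readout CellTiter-Glo luminescence. Potency and efficacy were taken from the concentration-response curves.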
Potency is the fitted concentration of half-maximal effect.

**Q.** Which Potency does the source give for `O=C(O)CCCc1c[nH]c2ccccc12` here?
**A.** inactive

**Q.** Which Potency does the source give for `Cc1cn2c(-c3cn[nH]c3)cnc2c(Nc2ccc(C(=O)N3CCNCC3)cc2F)n1` here?
**A.** 18.7 µM (active)

**Q.** Which Potency does the source give for `CNC(=O)CN1CCC(Oc2cc3c(Nc4cccc(Cl)c4F)ncnc3cc2OC)CC1` here?
**A.** 0.0093 µM (active)

**Q.** With `CN(C)CCCN=c1c2ccccc2n(C)c2[nH]c(=O)n(C)c(=O)c12` as the compound, how does the Potency read?
**A.** 23.5 µM (active)

**Q.** For `COc1cc2nccc(Oc3ccc(NC(=O)C4(C(=O)Nc5ccc(F)cc5)CC4)cc3)c2cc1OC`, which Potency is on record?
**A.** 14.8 µM (active)

**Q.** With `COC(=O)Nc1nc2ccc(C(=O)c3ccc(F)cc3)cc2[nH]1` as the compound, how does the Potency read?
**A.** 0.743 µM (active)

**Q.** With `CC(=O)SC[C@@H](C)C(=O)N1CCC[C@H]1C(=O)N[C@@H](Cc1ccccc1)C(=O)O` as the compound, how does the Potency read?
**A.** inactive

**Q.** Which Potency does the source give for `CCC[C@H](NC(=O)C(C#N)=Cc1cccc(Br)n1)c1ccccc1` here?
**A.** 14.8 µM (active)

**Q.** Which Potency does the source give for `Cc1ccc(C(N)=O)cc1Nc1nccc(-c2cn(C(C)C)c3cnccc23)n1` here?
**A.** 11.8 µM (active)

**Q.** For `Cc1cc(Nc2cc(CN3CCOCC3)c3nc(C)c(Cc4ccc(Cl)cc4F)n3n2)n[nH]1`, which Potency is on record?
**A.** 23.5 µM (active)

**Q.** With `CCCCOc1c(C(=O)c2c(F)cc(C)cc2F)cnc2n[nH]cc12` as the compound, how does the Potency read?
**A.** 11.8 µM (active)

**Q.** With `CC=CC1=C(C(=O)O)N2C(=O)[C@H](NC(=O)[C@H](N)c3ccc(O)cc3)[C@@H]2SC1` as the compound, how does the Potency read?
**A.** inactive

**Q.** With `COC(=O)[C@]12CCC(C)(C)C[C@@H]1[C@@H]1C(=O)C=C3[C@@]4(C)C=C(C#N)C(=O)C(C)(C)[C@@H]4CC[C@@]3(C)[C@]1(C)CC2` as the compound, how does the Potency read?
**A.** 0.59 µM (active)

**Q.** With `CNc1nccc(-c2cccnc2Oc2cc(C(=O)Nc3cccc(C(F)(F)F)c3)ccc2C)n1` as the compound, how does the Potency read?
**A.** 14.8 µM (active)

**Q.** Which Potency does the source give for `O=C(c1ccc(Nc2nccc(-c3cc4ccccc4s3)n2)cc1)N1CCC(N2CCCC2)CC1` here?
**A.** 23.5 µM (active)

**Q.** For `O=C(O)c1ccc2c(c1)nc(Nc1cccc(Cl)c1)c1ccncc12`, which Potency is on record?
**A.** 4.69 µM (active)

**Q.** With `CC(C)C[C@H](NC(=O)CNC(=O)c1cc(Cl)ccc1Cl)B(O)O` as the compound, how does the Potency read?
**A.** 0.235 µM (active)

**Q.** With `COc1cc2c(cc1-c1c(C)noc1C)ncc1[nH]c(=O)n([C@H](C)c3ccccn3)c12` as the compound, how does the Potency read?
**A.** 18.7 µM (active)

**Q.** Which Potency does the source give for `Cc1cc(N2CCOCC2)cc2[nH]c(-c3c(NC[C@@H](O)c4cccc(Cl)c4)cc[nH]c3=O)nc12` here?
**A.** 0.935 µM (active)

**Q.** For `COc1cc(=C2C=c3ccccc3=N2)[nH]c1=Cc1[nH]c(C)cc1C`, which Potency is on record?
**A.** 14.8 µM (active)

**Q.** For `CCc1cc2c(cc1N1CCC(N3CCOCC3)CC1)C(C)(C)c1[nH]c3cc(C#N)ccc3c1C2=O`, which Potency is on record?
**A.** inactive

**Q.** Which Potency does the source give for `Cc1cn2cc(C(=O)N(C)CCO)cc(N[C@@H]3CCOc4cccc(C)c43)c2n1` here?
**A.** inactive

**Q.** With `CC(NCc1ccc2c(c1)nc(NC(=O)c1ccc(-c3cn[nH]c3)s1)n2CC(C)(C)O)C(C)(C)C` (stereo unspecified) as the compound, how does the Potency read?
**A.** 2.96 µM (active)

**Q.** With `O=C(Cc1ccc(-c2ccc(OCCN3CCOCC3)cc2)cn1)NCc1ccccc1` as the compound, how does the Potency read?
**A.** 0.0372 µM (active)

**Q.** With `Cc1ccc(S(=O)(=O)Nc2cc(Cl)ccc2C(=O)Nc2nc(-c3ccccc3)cs2)cc1` as the compound, how does the Potency read?
**A.** 11.8 µM (active)

**Q.** With `COc1cc2ncn(-c3cc(OCc4ccccc4C(F)(F)F)c(C(N)=O)s3)c2cc1OC` as the compound, how does the Potency read?
**A.** 0.372 µM (active)

**Q.** For `Cn1cncc1[C@@](N)(c1ccc(Cl)cc1)c1ccc2c(c1)c(-c1cccc(Cl)c1)cc(=O)n2C`, which Potency is on record?
**A.** 14.8 µM (active)

**Q.** With `CN(C)CC=CC(=O)Nc1cc2c(Nc3ccc(F)c(Cl)c3)ncnc2cc1O[C@H]1CCOC1` as the compound, how does the Potency read?
**A.** 5.9 µM (active)

**Q.** For `O=C(Nc1cc(C(F)(F)F)cc(C(F)(F)F)c1)c1cc(Cl)ccc1O`, which Potency is on record?
**A.** 0.59 µM (active)

**Q.** With `Cc1c(Cn2c(C)nc3c(C(=O)O)cc(N4CCOCC4)cc32)cccc1C(F)(F)F` as the compound, how does the Potency read?
**A.** 7.43 µM (active)

**Q.** With `c1cc(-c2cnn3cc(-c4ccc(OCCN5CCCCC5)cc4)cnc23)ccn1` as the compound, how does the Potency read?
**A.** 18.7 µM (active)

**Q.** With `Nc1nc(-c2nn(Cc3ccccc3F)c3ncccc23)nc(N)c1N1CCOCC1` as the compound, how does the Potency read?
**A.** inactive

**Q.** With `COc1cc2c(NC3CCN(C(C)C)CC3)nc(C3CCCCC3)nc2cc1OCCCN1CCCC1` as the compound, how does the Potency read?
**A.** 18.7 µM (active)

**Q.** For `COc1cc(OC2CCN(C)CC2)ccc1Nc1ncc2c(n1)n(C1CCCC1)c(=O)n2C`, which Potency is on record?
**A.** 23.5 µM (active)

**Q.** For `COc1cc2c(Oc3ccc4[nH]c(C)cc4c3F)ncnc2cc1OCCCN1CCCC1`, which Potency is on record?
**A.** 18.7 µM (active)

test: qHTS of pediatric cancer cell lines to identify multiple opportunities for drug repurposing: Primary screen for SJ-GBM2 cells (AID 1347091); settings: SJ-GBM2 viability, CellTiter-Glo luminescence, 48 h; series mostly up to 46 µM
How it was run: as §1

**Q.** For `O=C(O)CCCc1c[nH]c2ccccc12`, which Potency is on record?
**A.** inactive

**Q.** Which Potency does the source give for `CNC(=O)CN1CCC(Oc2cc3c(Nc4cccc(Cl)c4F)ncnc3cc2OC)CC1` here?
**A.** 0.001 µM (active)

**Q.** Which Potency does the source give for `CN(C)CCCN=c1c2ccccc2n(C)c2[nH]c(=O)n(C)c(=O)c12` here?
**A.** 1.87 µM (active)

**Q.** With `COc1cc2nccc(Oc3ccc(NC(=O)C4(C(=O)Nc5ccc(F)cc5)CC4)cc3)c2cc1OC` as the compound, how does the Potency read?
**A.** 0.0235 µM (active)

**Q.** With `COC(=O)Nc1nc2ccc(C(=O)c3ccc(F)cc3)cc2[nH]1` as the compound, how does the Potency read?
**A.** 0.526 µM (active)

**Q.** Which Potency does the source give for `CC(=O)SC[C@@H](C)C(=O)N1CCC[C@H]1C(=O)N[C@@H](Cc1ccccc1)C(=O)O` here?
**A.** inactive

**Q.** For `CCC[C@H](NC(=O)C(C#N)=Cc1cccc(Br)n1)c1ccccc1`, which Potency is on record?
**A.** 8.33 µM (active)

**Q.** Which Potency does the source give for `Cc1ccc(C(N)=O)cc1Nc1nccc(-c2cn(C(C)C)c3cnccc23)n1` here?
**A.** 7.43 µM (active)

**Q.** With `Cc1cc(Nc2cc(CN3CCOCC3)c3nc(C)c(Cc4ccc(Cl)cc4F)n3n2)n[nH]1` as the compound, how does the Potency read?
**A.** 23.5 µM (active)

**Q.** Which Potency does the source give for `CCCCOc1c(C(=O)c2c(F)cc(C)cc2F)cnc2n[nH]cc12` here?
**A.** 1.18 µM (active)

**Q.** For `CC=CC1=C(C(=O)O)N2C(=O)[C@H](NC(=O)[C@H](N)c3ccc(O)cc3)[C@@H]2SC1`, which Potency is on record?
**A.** inactive

**Q.** For `COC(=O)[C@]12CCC(C)(C)C[C@@H]1[C@@H]1C(=O)C=C3[C@@]4(C)C=C(C#N)C(=O)C(C)(C)[C@@H]4CC[C@@]3(C)[C@]1(C)CC2`, which Potency is on record?
**A.** 0.235 µM (active)

**Q.** Which Potency does the source give for `CNc1nccc(-c2cccnc2Oc2cc(C(=O)Nc3cccc(C(F)(F)F)c3)ccc2C)n1` here?
**A.** 9.35 µM (active)

**Q.** Which Potency does the source give for `O=C(c1ccc(Nc2nccc(-c3cc4ccccc4s3)n2)cc1)N1CCC(N2CCCC2)CC1` here?
**A.** 13.2 µM (active)

**Q.** For `O=C(O)c1ccc2c(c1)nc(Nc1cccc(Cl)c1)c1ccncc12`, which Potency is on record?
**A.** 7.43 µM (active)

**Q.** With `Cc1cc(N2CCOCC2)cc2[nH]c(-c3c(NC[C@@H](O)c4cccc(Cl)c4)cc[nH]c3=O)nc12` as the compound, how does the Potency read?
**A.** 16.6 µM (active)

**Q.** With `COc1cc(=C2C=c3ccccc3=N2)[nH]c1=Cc1[nH]c(C)cc1C` as the compound, how does the Potency read?
**A.** 1.18 µM (active)

**Q.** For `CCc1cc2c(cc1N1CCC(N3CCOCC3)CC1)C(C)(C)c1[nH]c3cc(C#N)ccc3c1C2=O`, which Potency is on record?
**A.** inactive

**Q.** With `Cc1cn2cc(C(=O)N(C)CCO)cc(N[C@@H]3CCOc4cccc(C)c43)c2n1` as the compound, how does the Potency read?
**A.** inactive

**Q.** Which Potency does the source give for `CC(NCc1ccc2c(c1)nc(NC(=O)c1ccc(-c3cn[nH]c3)s1)n2CC(C)(C)O)C(C)(C)C` (stereo unspecified) here?
**A.** 0.296 µM (active)

**Q.** Which Potency does the source give for `O=C(Cc1ccc(-c2ccc(OCCN3CCOCC3)cc2)cn1)NCc1ccccc1` here?
**A.** 0.0187 µM (active)

**Q.** Which Potency does the source give for `Cc1ccc(S(=O)(=O)Nc2cc(Cl)ccc2C(=O)Nc2nc(-c3ccccc3)cs2)cc1` here?
**A.** 7.43 µM (active)

**Q.** Which Potency does the source give for `COc1cc2ncn(-c3cc(OCc4ccccc4C(F)(F)F)c(C(N)=O)s3)c2cc1OC` here?
**A.** 0.662 µM (active)

**Q.** With `CN(C)CC=CC(=O)Nc1cc2c(Nc3ccc(F)c(Cl)c3)ncnc2cc1O[C@H]1CCOC1` as the compound, how does the Potency read?
**A.** 3.72 µM (active)

**Q.** Which Potency does the source give for `O=C(Nc1cc(C(F)(F)F)cc(C(F)(F)F)c1)c1cc(Cl)ccc1O` here?
**A.** 0.235 µM (active)

**Q.** With `Cc1c(Cn2c(C)nc3c(C(=O)O)cc(N4CCOCC4)cc32)cccc1C(F)(F)F` as the compound, how does the Potency read?
**A.** inactive

**Q.** Which Potency does the source give for `c1cc(-c2cnn3cc(-c4ccc(OCCN5CCCCC5)cc4)cnc23)ccn1` here?
**A.** 16.6 µM (active)

**Q.** Which Potency does the source give for `Nc1nc(-c2nn(Cc3ccccc3F)c3ncccc23)nc(N)c1N1CCOCC1` here?
**A.** inactive

**Q.** Which Potency does the source give for `COc1cc2c(NC3CCN(C(C)C)CC3)nc(C3CCCCC3)nc2cc1OCCCN1CCCC1` here?
**A.** 23.5 µM (active)

**Q.** For `COc1cc(OC2CCN(C)CC2)ccc1Nc1ncc2c(n1)n(C1CCCC1)c(=O)n2C`, which Potency is on record?
**A.** 16.6 µM (active)

**Q.** Which Potency does the source give for `COc1cc2c(Oc3ccc4[nH]c(C)cc4c3F)ncnc2cc1OCCCN1CCCC1` here?
**A.** 6.62 µM (active)
